# Screens as filed in PubChem BioAssay.
# Mtb hypoxia inh – reduces hypoxia-regulated biosensor signal in M. tuberculosis; M. tuberculosis hypoxia-regulated fluorescent reporter, fluorescence; fluorescence inhibition, % (no concentration beside the values); 300,000 compounds, 0.1% hits; AID 1159583; in the data active = fluorescence inhibition mostly above about 23%, no sharp cut-off; inactive = mostly below about 17%
# PfHsp40 rescue – rescue of PfHsp40-mediated yeast toxicity; S. cerevisiae expressing PfHsp40, growth rescue, ATP luminescence; growth rescue, % at 12.5 µM; 340,000 compounds, 0.68% hits; AID 504582; in the data active = growth rescue above about 28%, passing the limit was not always enough; inconclusive = no clear call, values can overlap the other calls;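 also: yeast W303a lacking pdr1 and pdr3 grown in galactose medium; growth measured after three days at 30 °C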
# Sa ugtP lethal – compounds lethal to S. aureus RN4220 ugtP deletion mutant | OD600 growth, 16 h | growth inhibition, % (no concentration beside the values) | 330,000 compounds, 0.54% hits | AID 1259309; in the data active = growth inhibition above about 68%;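 also: plate controls were untreated wells for no effect and antibiotic for full effect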
# Sa RN4220 lethal – S. aureus RN4220 growth inhibition; OD600, 16 h; inhibition, % (test concentration not listed); 330,000 compounds, 0.33% hits; in the data active = inhibition above about 85%;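 also: plate controls were untreated cells for no effect and reference antibiotic for full effect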
# BH1578 lux ind – induces V. cholerae light production without autoinducers. V. cholerae BH1578 lux reporter, luminescence, 6 h. activation, % at 18.7 µM. 350,000 compounds, 0.16% hits; in the data active = activation mostly above about 9.7%, no sharp cut-off; inconclusive = no clear call, values can overlap the other calls; inactive = mostly below about 3.7%
# CCHF vOTU inh – blocks the CCHF virus ovarian tumor domain protease. CCHFV vOTU protease, Pep-AMC fluorescence. inhibition, % at 11.5 µM. 370,000 compounds, 0.55% hits; in the data active = inhibition above about 30%; also: 0% = vehicle wells with enzyme and 100% = no enzyme wells
# * hit, by the source's call; i = inactive; ? = inconclusive; / = no result shown; + = active, no number. A selection: hits, their analogues and other compounds. The true share with any hit is near 1.7%.
SMILES,Mtb hypoxia inh,PfHsp40 rescue,Sa ugtP lethal,Sa RN4220 lethal,BH1578 lux ind,CCHF vOTU inh
COc1ccc(Cc2n[nH]c(=S)n2NC(=O)Nc2ccc(Cl)c(Cl)c2)cc1,2,0,100*,100*,-4,8
O=S(=O)(NCCSCc1ccc(Cl)c(Cl)c1)c1ccc2c(c1)OCCO2,/,42*,42,-8,i,6
Cc1cccc(-n2ncc3c(NC(C)C)ncnc32)c1,4,0,-9,0,0,-2
COc1ccc(Nc2ncc(C#N)c(N)n2)c(OC)c1,0,66*,5,3,i,-1
CC(=NNC(=O)c1cc([N+](=O)[O-])cc([N+](=O)[O-])c1)c1ccco1,20,/,-3,2,/,/
O=C(N/N=C/c1cn(-c2ccccc2)nc1-c1cc2ccccc2o1)c1ccncc1,/,180*,/,/,0,0
CCN(c1ccccc1)S(=O)(=O)c1ccc(C(=O)Nc2nnc(CSC)o2)cc1,2,40*,15,24,0,-2
COc1ccc2cc3[n+](cc2c1O)CCc1cc2c(cc1-3)OCO2,/,/,/,/,/,101*
COc1ccc(-c2nc3ccccn3c2NC2CCCCC2)cc1SC1CCCCC1,15,?,100*,84,i,-2
Cc1cccc([N+](=O)[O-])c1NC(=O)CN(Cc1ccccc1)Cc1ccccc1,10,1,99*,1,0,2
COc1ccc(/C=C2/C(=O)N=C(N)N2C)cc1OC,/,4,/,/,17*,9
NCC(Cc1ccccc1)NCCc1cc(C(F)(F)F)cc(C(F)(F)F)c1 (stereo not given),21,/,3,-3,/,/
CC1(C)CC(=O)C2=C(C1)NC(=O)CC2c1ccc(F)cc1 (stereo not given),/,-1,3,1,30*,1
COc1ccc(/C=C/C(=O)Nc2ccccc2C(F)(F)F)cc1,8,-1,4,2,0,-10
O=C(CSc1nnc(-c2ccccc2)o1)N1CCCCC1,/,0,-2,3,0,-8
CCCCOc1ccc(CSCCN=C(N)N)cc1,4,0,100*,21,0,9
CN(Cc1c(F)cccc1Cl)C(=O)c1ccc(COc2ccccc2)cc1,7,2,100*,97*,i,12
COc1ccccc1NC(=S)NNC(=O)c1ccccc1,14,29*,8,3,i,0
CCCC1CCC(c2ccc(C(=O)NN)cc2)CC1 (stereo not given),8,2,98*,-12,0,6
CC(C)CC(NC(=O)CCCNC(=O)CCC(=O)OC1O[C@H]2OC3(C)CC[C@H]4[C@H](C)CCC(C1C)C24OO3)C(=O)O (stereo not given in full),/,196*,/,/,i,-2
Cc1nnc(SCC2=C(C(=O)O)N3C(=O)C(NC(=O)COc4ccccc4)C3SC2)s1 (stereo not given),/,-1,101*,100*,1,-4
COC(=O)C1=C(c2ccc(F)cc2OCc2ccccc2)CC2CCC1N2C(=O)NCc1ccc(N(C)C)cc1 (stereo not given),2,/,13,-5,/,/
C#CCCOC(=O)N1C2=NC(C(=O)OC)=C(C(=O)OC)C3N(Cc4ccccc4)c4ccccc4[C@]23CC1C(=O)OC (stereo not given in full),-7,/,3,1,/,/
COc1ccccc1/C=C1\S/C(=N/NC(=O)c2cccc(Br)c2)NC1=O,-82,142*,58,68,0,-1
CCc1ccccc1NCC(=O)Nc1ccc(Cl)c(C(F)(F)F)c1,3,?,90*,83,5,25
SMILES,Mtb hypoxia inh,PfHsp40 rescue,Sa ugtP lethal,Sa RN4220 lethal,BH1578 lux ind,CCHF vOTU inh
Cc1ccc(CNC(=O)c2cc(=O)c3ccccc3o2)cc1,-4,-1,3,3,-3,-4
Cc1cc(C)nc(NC(N)=NC(C)c2ccccc2)n1 (stereo not given),24,/,94*,6,/,-16
COC(=O)[C@@]12C[C@@H](CC(=O)NCc3cccc(C(F)(F)F)c3)C(=O)N(Cc3ccccc3)C1=CCC(C)(C)C2,/,/,/,/,/,28
CCC(=O)NC(c1ccccc1OC)c1ccc2cccnc2c1O (stereo not given),3,?,-19,3,i,/
CCC1=NN(C(=O)c2ccccc2O)C(O)(c2ccccc2)C1 (stereo not given),/,83*,/,/,-1,5
Cc1ccc(C=NOC(=O)c2c(C)noc2-c2snnc2C)cc1,-1,/,1,-5,/,/
O=C(c1cccc(S(=O)(=O)N2CCc3ccccc32)c1)N1CCc2ccccc2C1,9,2,-1,7,-3,16
